Screens (PubChem BioAssay)
The entries come from a sample that favours hits as a whole.
ER stress surv: protection against thapsigargin ER stress killing – CSM14.1 cells, ATP luminescence, primary screen | CSM14.1 thapsigargin ER stress survival | relative survival (cellular ATP), % at 15 µg/mL (by protocol) | 48,000 tested, 0.33% active | AID 1010, 2008;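 active = survival measured by cellular ATP above 50% at 15 µg/ml in the first screen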;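 note: cell death triggered by about 15 µM thapsigargin; ATP read 24 h after thapsigargin was added; plate controls were thapsigargin with DMSO for no effect and DMSO without thapsigargin for full effect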
Starred values were filed as active, the others as inactive.

SMILES	ER stress surv
Nc1nc(-c2ccccc2)c(I)c(=O)[nH]1	4
O=C1C=C(Nc2ccccc2C(=O)O)CC(c2ccccc2)C1 (stereo not given)	12
CCN(CC)C(=O)c1ccc(CN(c2ccc(OC)cc2)S(=O)(=O)c2ccccc2)cc1	124*
O=c1c2ccccc2c2nc3c(c(-c4ccccc4O)c12)c(=O)c1ccccc13	6
O=C(c1ccco1)N1CCN(C2CC3CCC2C3)CC1 (stereo not given)	-2
COc1ccc(C2CC(=O)C3=C(C2)Nc2ccccc2NC3c2cc(C)ccc2C)cc1 (stereo not given)	116*
CCC(=O)N1c2ccccc2NC2=C(C(=O)CC(c3ccccc3)C2)C1c1cccc(Br)c1 (stereo not given)	1
O=C1CC(c2ccccc2)CC2=C1C(c1ccc(OCc3ccccc3)cc1)Nc1ccccc1N2 (stereo not given)	-1
COc1ccc(C2Nc3ccccc3NC3=C2C(=O)CC(c2ccccc2)C3)cc1Br (stereo not given)	29
O=C1CC(c2ccccc2)CC2=C1C(c1ccc(Cl)c([N+](=O)[O-])c1)Nc1ccccc1N2 (stereo not given)	100*
COc1ccccc1CC(=O)Nc1cc(C)ccn1	7
O=C1CC(c2ccc(Cl)cc2)CC2=C1C(c1cc3c(cc1[N+](=O)[O-])OCO3)Nc1ccccc1N2 (stereo not given)	84*
Cc1ccc(P(=O)(CSC(=N)N)c2ccc(C)cc2)cc1	58*
CCn1c2ccccc2c2cc(CN3CCN(Cc4cc(OC)c(OC)cc4OC)CC3)ccc21	-6
COc1ccc(C2CC(=O)C3=C(C2)Nc2ccccc2NC3c2c(F)cccc2Cl)cc1 (stereo not given)	1
COc1cc(NC(=O)c2ccc(-c3ccc(Cl)cc3)o2)ccc1NC(=O)c1ccco1	-1
O=C(O)/C=C/C(=O)NNc1ccccc1[N+](=O)[O-]	-9
Cc1ccc(C(=O)Nc2ncccn2)o1	-5
COc1cc(OC)c([N+](=O)[O-])cc1/C=C1/C(=O)NC(=O)N(c2ccc(Br)cc2)C1=O	-1
COc1cc(OC)cc(C(=O)N2CCN(Cc3ccccn3)CC2)c1	0
CN(C)c1ccc(N2C(=O)C=CC2=O)cc1	-3
COc1ccc(C2=CC(=O)CC(c3ccccc3)C2)cc1 (stereo not given)	-1
CCOC(=O)CP(=O)(c1ccccc1)c1ccccc1	6
COc1ccc(Cc2nnc(NC(=O)Nc3ccc(Cl)c(Cl)c3)s2)cc1	7
O=C(Nc1cccc2ccccc12)N(Cc1ccccc1)Cc1ccccc1	-3
SMILES	ER stress surv
COc1cc(CN2CCN(C(=O)c3ccc(-c4ccccc4)cc3)CC2)cc(OC)c1OC	75*
CCOc1ccc(C(=O)Nc2cccc(NC(=O)c3ccc(F)cc3)c2)cc1	0
COc1ccc(C(C)=O)cc1N1C(=O)C2C3C=CC(C3=C(c3ccccc3)c3ccccc3)C2C1=O (stereo not given)	77*
CCOc1ccc2c(=O)c(-c3ccccc3OC)c(C(F)(F)F)oc2c1	-4
O=C(NCCc1ccc(Cl)cc1)C(=O)Nc1ccccc1F	-8
O=C(Nc1ccc(F)cc1)c1ccco1	-1
COc1ccc(C2Nc3ccccc3C(=O)N2c2ccccc2)cc1CN1C(=O)c2ccccc2C1=O (stereo not given)	5
Cc1cc2ncn(C(=O)c3ccco3)c2cc1C	-7
O=C(Nc1ccc(Cl)c(Cl)c1)c1ccc([N+](=O)[O-])o1	1
O=C1c2ccccc2C(=O)N1CC#CCN1CCN(C(c2ccccc2)c2ccccc2)CC1	68*
COc1ccc(C2CC(=O)C3=C(C2)Nc2ccccc2NC3c2ccccc2C)cc1OC (stereo not given)	11
COc1cccc(CN2CCN(Cc3ccccc3[N+](=O)[O-])CC2)c1OC	-6
COc1ccccc1/C=C1\SC(=S)N(c2c(C)n(C)n(-c3ccccc3)c2=O)C1=O	13
O=C(CN1CC[n+]2c(-c3cccs3)csc21)c1ccccc1	59*
COc1cc(/C=C2/SC(=S)N(C)C2=O)ccc1OCc1cccc2ccccc12	8
CCCCNCCCOc1ccccc1CC	-8
Cc1ccc(N/C(N)=N\c2nc(C)cc(C)n2)c(C)c1	-5
CC(=O)c1cccc(N2C(=O)C3C4C=CC(C4=C(C)C)C3C2=O)c1 (stereo not given)	1
CCOC(=O)c1c(C)nc(C)c(C(=O)OCC)c1-c1ccccc1	4
COc1ccc(C2Nc3ccccc3C(=O)N2c2ccccc2)cc1COc1ccc(NC(C)=O)cc1 (stereo not given)	87*
COc1cccc(CN2CCN(C(=O)c3ccc(-c4ccccc4)cc3)CC2)c1	93*
O=C1CC(c2ccc3c(c2)OCO3)CC2=C1C(c1ccc(C(F)(F)F)cc1)Nc1ccccc1N2 (stereo not given)	122*
COC(=O)C1=CNC=C(C(=O)OC)C1c1cc2c(cc1Cl)OCO2	0
COc1cc(C2Nc3ccccc3NC3=C2C(=O)CC(c2ccc(Cl)cc2)C3)cc(OC)c1OC (stereo not given)	-1
COc1ccc(C2CC(=O)C3=C(C2)Nc2ccccc2NC3c2cccc(O)c2)cc1 (stereo not given)	-4
SMILES	ER stress surv
O=C(Nc1cccc(NC(=O)c2cccc3ccccc23)c1)c1ccc(Cl)cc1Cl	9
O=C1N=C(N2CCOCC2)S/C1=C/c1ccco1	-9
COC(=O)C1=C(C)NC2=C(C(=O)CC(c3ccccc3)C2)C1c1ccc(Cl)cc1 (stereo not given)	0
CCn1c2ccccc2c2cc(CN3CCN(C(=O)c4cccs4)CC3)ccc21	133*
N#Cc1cccc(NC(=O)Nc2ccc(Cl)cc2)c1	7
Cc1ccc(Cl)cc1NC(=O)CSC(N)=O	8
Cc1nc(C)c(C(=O)NNC(=O)c2cccc([N+](=O)[O-])c2C(=O)O)s1	13
O=C1CCCC2=C1C(c1ccc(Br)cc1)Nc1ccc(C(=O)c3ccccc3)cc1N2 (stereo not given)	66*
CN(C)CCN(Cc1ccccc1)c1ccnc(N(C)C)c1C#N	-4
CCn1c2ccccc2c2cc(CN3CCN(C(=O)c4ccncc4)CC3)ccc21	17
Cc1ccn2c(-c3csc(Nc4cccc(O)c4)n3)c(C)nc2c1	40
Cc1ccc2c(c1)NC(c1ccc(F)cc1)C1=C(CC(c3ccccc3)CC1=O)N2 (stereo not given)	1
CCOc1ccc(Nc2nc(-c3ccccn3)cs2)cc1	1
COc1cc(/C=C2/C(=O)NN(c3ccc(C)c(C)c3)C2=O)cc(I)c1O	0
O=C1NC(=S)S/C1=C\c1cn(CCOc2ccccc2F)c2ccccc12	-4
Cc1ccc(NC(=O)CC2SC(=Nc3ccccc3)N(c3ccccc3)C2=O)cc1 (stereo not given)	-1
COc1nccc(Nc2ccccc2)c1C#N	2
Cc1cc2c(cc1C)NC(c1ccc(OC(F)(F)F)cc1)C1=C(CC(C)(C)CC1=O)N2 (stereo not given)	1
O=C(Nc1cccc2ccccc12)C1OC2OC3(CCCCC3)OC2C2OC3(CCCCC3)OC12 (stereo not given)	115*
CC1CC(Nc2ccccc2)c2ccccc2N1C(=O)c1ccccc1 (stereo not given)	0
